We go through 95 molecules from PubChem BioAssay AID1445 (SRMLSC, 2008).

The whole screen tested about 220,000 compounds, of which about 910 (0.41%) were called active.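 The calls were made as follows: active = primary inhibition above the hit cutoff, then over 50% inhibition at one or more dose response concentrations (cut at about 23% in these data, passing the limit was not always enough); inconclusive = conflicting primary data, or primary hits not chosen for dose response; inactive = low primary inhibition, or under 50% at every dose.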 For the sample, actives were picked, then their nearest neighbours and some compounds at random. Entries with a potency or affinity are not part of this list.

The assay deals with Aminopeptidase N (Plasmodium falciparum (isolate 3D7)) (UniProt O96935). Briefly: P. falciparum M1AAP inhibitors, biochemical, fluorogenic H-Leu-NHMec substrate, 1536-well (AID 1445).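 Also: plate controls were DMSO full reaction for no effect and no enzyme background for full effect.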 The conditions noted are these: recombinant M1AAP, H-Leu-NHMec fluorogenic kinetic assay; at 30 µM, active compounds read high unless noted.
Sequence of Aminopeptidase N (Plasmodium falciparum (isolate 3D7)) (O96935 whole entry, looked up): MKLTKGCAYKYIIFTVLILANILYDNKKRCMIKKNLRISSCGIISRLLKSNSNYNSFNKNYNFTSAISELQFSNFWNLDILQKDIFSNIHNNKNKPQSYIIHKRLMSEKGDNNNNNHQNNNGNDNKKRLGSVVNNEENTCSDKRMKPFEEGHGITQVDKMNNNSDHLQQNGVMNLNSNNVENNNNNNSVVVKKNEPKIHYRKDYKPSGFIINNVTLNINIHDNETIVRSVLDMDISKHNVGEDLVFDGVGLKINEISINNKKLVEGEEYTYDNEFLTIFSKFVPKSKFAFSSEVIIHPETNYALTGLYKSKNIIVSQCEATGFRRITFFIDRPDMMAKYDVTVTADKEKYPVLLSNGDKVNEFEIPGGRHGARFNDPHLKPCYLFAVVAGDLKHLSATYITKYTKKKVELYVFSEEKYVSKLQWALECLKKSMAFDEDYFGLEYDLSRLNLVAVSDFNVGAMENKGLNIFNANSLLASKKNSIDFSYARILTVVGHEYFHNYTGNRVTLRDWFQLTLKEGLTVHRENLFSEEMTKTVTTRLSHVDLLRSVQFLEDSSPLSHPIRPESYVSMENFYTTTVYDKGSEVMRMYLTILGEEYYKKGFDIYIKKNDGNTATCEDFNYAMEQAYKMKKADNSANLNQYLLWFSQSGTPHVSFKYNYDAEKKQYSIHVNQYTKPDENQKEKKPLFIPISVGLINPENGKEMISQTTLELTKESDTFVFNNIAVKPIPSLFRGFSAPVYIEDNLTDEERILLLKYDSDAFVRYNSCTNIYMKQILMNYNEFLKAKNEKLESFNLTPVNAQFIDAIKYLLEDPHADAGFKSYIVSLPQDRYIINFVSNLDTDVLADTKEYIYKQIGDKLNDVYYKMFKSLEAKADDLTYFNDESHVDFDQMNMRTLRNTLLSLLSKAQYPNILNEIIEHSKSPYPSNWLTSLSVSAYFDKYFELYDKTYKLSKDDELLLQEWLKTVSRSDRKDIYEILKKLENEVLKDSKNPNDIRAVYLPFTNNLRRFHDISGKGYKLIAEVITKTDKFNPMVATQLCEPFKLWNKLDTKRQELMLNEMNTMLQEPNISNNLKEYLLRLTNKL
Turning to `C/C=C\C(=O)Nc1cccc(C2=NOC3(C2)C[C@@H](C(N)=O)N(C(=O)c2ccccc2)C3)c1` (stereo not given in full), the inhibition was 7.63% (inactive).
`O=C(Cc1cccs1)N/N=C/C=C/c1ccccc1[N+](=O)[O-]`: the inhibition was 2.54% (inactive).
For `CC(/C=N/NC(=O)CNc1n[nH]c(=O)[nH]c1=O)c1ccccc1` (stereo not given), the inhibition was 3.79% (inactive).
With `CCC(C)[C@H](NC(=O)Nc1ccc(C(C)=O)cc1)C(=O)OC` (stereo not given in full), the inhibition is -5.32% (inactive).
The same measure for `CSc1ccc(C2C(C#N)=C(N)Oc3c2ccc(=O)c2c(C)oc(C)c32)cc1` (stereo not given): 23.3% (active).
The same measure for `O=C(CSc1ccc(-c2ccccn2)nn1)c1ccc(F)cc1`: 1.12% (inactive).
With `O=C(Cc1ccccc1)NS(=O)(=O)c1ccc(N=NN2CCOCC2)cc1`, the inhibition was 12.9% (inactive).
`COc1ccccc1-c1n[nH]c(=S)n1-c1ccccc1`: the inhibition was 2.6% (inactive).
Consider `COC(=O)c1ccccc1NC(=O)CSc1nc2cccnc2n1C`, for which the inhibition was -3.92% (inactive).
Take `O=C(NN1C(=O)c2ccccc2NC1c1ccccn1)c1ccc(Br)cc1` (stereo not given): the inhibition was 8.07% (inactive).
The same measure for `CCc1[nH]c(=O)c(C#N)c2c1CSC(C)(C)C2`: 10.3% (inactive); for `CN(CC(=O)Nc1ccc(N2CCOCC2)cc1)C(=O)COc1ccccc1F`: 0.51% (inactive).
As for `O=[N+]([O-])c1ccc(C[n+]2cc(-c3ccccc3)n3c2CCCCC3)cc1`, the inhibition was -1.78% (inactive).
Regarding `CCn1c(=O)c(C(=O)NNS(=O)(=O)c2ccc(C)cc2)c(O)c2ccccc21`, the inhibition is 5.97% (inactive).
The same measure for `Cc1oc(C)c2c(=O)ccc3c(c12)OC(N)=C(C#N)C3c1ccc(F)cc1` (stereo not given): 3.21% (inactive); for `CCOC(=O)Cn1c(=O)c2c(nc(N3CCOCC3)n2C)n(C)c1=O`: 0.98% (inactive).
As for `Cc1cc(C)c(S(=O)(=O)Nn2cnnc2)c(C)c1`, the inhibition was -1% (inactive).
The same measure for `Nc1nonc1C(=O)N/N=C/c1ccncc1`: 9.52% (inactive); for `O=c1c2ccccc2nc(SCc2cc(F)ccc2F)n1C1CCCC1`: 6.96% (inactive).
`Cc1ccc(NC(=O)Nc2sc(=S)n(C)c2C)cc1`: the inhibition was -0.53% (inactive).
The same measure for `O=C(CC(C(=O)O)c1ccccc1)c1cccs1` (stereo not given): 3.01% (inactive).
Regarding `COc1ccc(N=C2NC(=O)/C(=C\c3ccco3)S2)cc1`, the inhibition was 6.07% (inactive).
Consider `Cc1cccc(-c2cc(N)n(-c3ccccc3)n2)c1`, for which the inhibition was 15.4% (inactive).
The same measure for `CCCNC(=O)C1CCN(S(=O)(=O)c2ccc3nc4c(c(C(=O)O)c3c2)CCCCC4)CC1`: 25.7% (active); for `O=S(=O)(Nc1nc2ccccc2nc1Nc1ccc2c(c1)OCCO2)c1cccs1`: 47.2% (active); for `Cc1cccc(OCC(=O)Nc2cc(S(=O)(=O)N3CCCCC3)ccc2N2CCN(C)CC2)c1`: 5.64% (inactive).
As to `CC(C)C(C)(C#N)NC(=O)CSc1nc2scc(-c3ccco3)c2c(=O)n1-c1ccccc1` (stereo not given), the inhibition was 24.4% (active).
For `Cn1c(=O)c2nc(Cl)c(-c3ccccc3)nc2n(C)c1=O`, the inhibition was 4.55% (inactive).
Regarding `Cc1onc(-c2ccccc2Cl)c1C(=O)Nc1ccc(-c2cn3cccnc3n2)cc1`, the inhibition was 3.1% (inactive).
Consider `C=CCn1c(=N)c(C(=O)NCCCOC)cc2c(=O)n3ccccc3nc21`, for which the inhibition was 13.6% (inactive).
Turning to `COc1ccc(NC(=S)NC(=O)/C=C/c2cccs2)cc1`, the inhibition was 10.7% (inactive).
The same measure for `CCOC(=O)CNNC(=O)Nc1ccc(Cl)c(Cl)c1`: -5.41% (inactive).
In the case of `CCc1cc2ccc(C)cc2nc1SCC(=O)Nc1cc(OC)c(OC)cc1C(=O)O`, the inhibition was 17.6% (inactive).
Consider `Cc1ccc(-n2c(SCC(=O)NCC3CCCO3)nc3c(c2=O)SCC3)cc1` (stereo not given), for which the inhibition was 4.19% (inactive).
Consider `COc1cc(NC(=O)CN(C)Cc2cccc(F)c2)c(C)cc1[N+](=O)[O-]`, for which the inhibition is 13.2% (inactive).
Consider `Cc1ccc(-n2nnnc2SCC(=O)Nc2ccccc2-c2ccccc2)cc1C`, for which the inhibition is -2.36% (inactive).
On to `O=[N+]([O-])c1ccc(Cl)cc1N1CCCCC1`, for which the inhibition is 4.92% (inactive).
With `CCOC(=O)Cc1csc(NS(=O)(=O)c2ccc3c4c(cccc24)C(=O)N3CC)n1`, the inhibition is 23.4% (active).
Turning to `Cc1ccc(NC(=O)c2cc(-c3ccco3)on2)cc1C`, the inhibition was 3.16% (inactive).
The same measure for `O=C1OC(/C(=C\Nc2ccccc2)[N+](=O)[O-])c2ccccc21` (stereo not given): 7.21% (inactive).
For `Cc1[nH]nc2c1C(c1ccc(-c3ccc(Cl)cc3)o1)C(C#N)=C(N)O2` (stereo not given), the inhibition was -0.1% (inactive).
For `COc1cc(/C=C2\SC(=S)N(NC(=O)c3cccnc3)C2=O)ccc1O`, the inhibition was 19.8% (inactive).
Take `CCCc1c(C(=O)NNc2cc(C(F)(F)F)ccc2Cl)cnn1-c1ccccc1`: the inhibition was -1.62% (inactive).
On to `Cc1nc2sc(C(c3ccc(C(C)C)cc3)N3CCN(CCO)CC3)c(O)n2n1` (stereo not given), for which the inhibition was 1.32% (inactive).
For `N#Cc1nc(-c2ccc(F)cc2)oc1NCCN1CCOCC1`, the inhibition was 3.45% (inactive).
`O=C(COc1ncnc2c(Cl)cc(Cl)cc12)N1CCN(S(=O)(=O)c2ccccc2)CC1`: the inhibition is 5.95% (inactive).
`COc1ccc(N2CCN(C(=O)COc3ncnc4ccccc34)CC2)cc1`: the inhibition was 0.28% (inactive).
As for `Cc1ccc(NC(=O)C(=O)NN)cc1`, the inhibition was 3.55% (inactive).
Consider `O=c1c(-c2c(O)cc(O)c3c(=O)cc(-c4ccc(O)cc4)oc23)c(-c2ccc(O)cc2)oc2cc(O)cc(O)c12`, for which the inhibition was 12% (inactive).
Regarding `CNNC(=O)C(=O)NNS(=O)(=O)c1ccccc1`, the inhibition was 4.63% (inactive).
Take `COC(=O)c1cccc(Nc2nc(-c3cccnc3)nc3ccccc23)c1`: the inhibition was 0.67% (inactive).
As for `CCN(CC)c1ccc(/C=C2/C(=O)ON=C2C)cc1`, the inhibition was 15.8% (inactive).
Regarding `Cc1ccc(C(C(=O)NCc2ccco2)N(Cc2ccco2)C(=O)CNC(=O)c2ccco2)cc1` (stereo not given), the inhibition is 19.3% (inactive).
Take `Cc1nn(-c2ccccc2)c(C)c1N`: the inhibition was -5.19% (inactive).
The same measure for `COc1ccccc1NS(=O)(=O)c1ccc(N/N=C/c2ccccc2OCC(=O)O)c([N+](=O)[O-])c1`: 13.1% (inactive).
Regarding `CCOc1ccccc1CN1CCN(Cc2[nH]c3ccccc3c2C)CC1CCO` (stereo not given), the inhibition was -0.18% (inactive).
Take `CN(C)c1ccc(NC(=O)Cn2c(=O)n(Cc3ccccc3)c(=O)c3ccccc32)cc1`: the inhibition was 10.9% (inactive).
In the case of `Cc1cc(C(=O)COC(=O)c2ccc(N)c([N+](=O)[O-])c2)c(C)n1-c1ccc2c(c1)OCO2`, the inhibition is 4.88% (inactive).
With `COc1ccc(C2CC(c3c(-c4ccccc4)c4cc(Cl)ccc4[nH]c3=O)=NN2S(C)(=O)=O)cc1` (stereo not given), the inhibition is 2.82% (inactive).
Turning to `CC1(C)OC(=O)C(=NNc2ccccc2[N+](=O)[O-])C(=O)O1`, the inhibition was 9.4% (inactive).
As to `Cc1ccc(C(=O)N2CCCC(c3ccc(Cl)cc3)=N2)cc1`, the inhibition is -2.39% (inactive).
On to `Nc1nonc1-c1nc2ccccc2n1CC(=O)Nc1ccccc1`, for which the inhibition was 2.57% (inactive).
With `COc1ccc(S(=O)(=O)N2CCC(C(=O)NCc3cccs3)CC2)cc1`, the inhibition was 6.28% (inactive).
In the case of `CCOc1cc(/C=N/NC(=O)c2ccc(-c3csc(Nc4ccc(C)cc4)n3)cc2)ccc1OCC(=O)O`, the inhibition was 14.3% (inactive).
On to `Nc1nnc(CC(=O)N/N=C/c2cccc([N+](=O)[O-])c2)s1`, for which the inhibition was -3.46% (inactive).
As for `CCCn1nnc(NC(=S)NC(=O)C(C)(C)C)n1`, the inhibition was 7.37% (inactive).
The same measure for `CCOC(=O)c1sc2nccc(N(C)C)c2c1N=CN(C)C`: 6.88% (inactive); for `O=C(Oc1ccc(OC(=O)c2ccco2)c(S(=O)(=O)c2ccc(Cl)cc2)c1)c1ccco1`: 4.36% (inactive); for `COc1ccc(NS(=O)(=O)c2cccs2)c(OC)c1`: 5.44% (inactive).
The same measure for `N#Cc1cc2c(nc1SCc1ccccc1)CCCCC2`: 5.06% (inactive); for `Cc1cccc2cc(CN(Cc3cccs3)S(=O)(=O)c3ccc4c(c3)OCCO4)c(=O)[nH]c12`: 4.88% (inactive).
As to `Cc1cccc(C(=O)Oc2ccc(/C=N/NC(=O)c3ccccc3O)cc2)c1`, the inhibition was 3.44% (inactive).
On to `COC(=O)c1cn(NC(=O)Cc2ccccc2OC)c(=O)c2ccccc12`, for which the inhibition is 3.77% (inactive).
Consider `CCCc1cc(=O)oc2cc(OCC(=O)N(C)C)c(Cl)cc12`, for which the inhibition was -0.86% (inactive).
`Cn1cc([N+](=O)[O-])c(C(=O)NNC(=O)c2ccc([N+](=O)[O-])cc2)n1`: the inhibition is 1.97% (inactive).
Consider `CCOc1ccc(N(C(=O)c2ccccc2Cl)C2=NC(C)(C)CS2)cc1`, for which the inhibition is 5.11% (inactive).
The same measure for `COc1ccc(C2=C/C(=C\c3ccc(OC(C)=O)cc3)C(=O)O2)cc1`: -2.13% (inactive).
For the molecule `CC(=O)Nc1scc(C)c1-c1nc2ccccc2s1`, the inhibition was 2.48% (inactive).
Consider `COCC(=O)N(Cc1ccccc1)c1ccccn1`, for which the inhibition is 17.1% (inactive).
`O=C(NCc1ccco1)C1CCCN(S(=O)(=O)c2cccc3nsnc23)C1` (stereo not given): the inhibition is 5.11% (inactive).
Consider `O=C(CSc1nc(O)c(Cc2ccccc2)c(=O)[nH]1)N1CCOCC1`, for which the inhibition is 0.8% (inactive).
`Cc1cnc(C(=O)Nc2nc(-c3ccccc3)cs2)cn1`: the inhibition was 7.19% (inactive).
As for `COC(=O)c1ccccc1NC(=O)CNC(=O)c1ccco1`, the inhibition is 7.08% (inactive).
As to `COc1ccccc1NS(=O)(=O)c1cc(NC(=O)c2cccs2)ccc1N1CCOCC1`, the inhibition is 3.5% (inactive).
Take `O=C(/C=C/c1cccc(Br)c1)N1CCN(c2ccccn2)CC1`: the inhibition was 12.4% (inactive).
The same measure for `O=[N+]([O-])c1cc2oc3c(c2c(C=NCc2ccccc2)c1O)CCCC3`: -0.25% (inactive); for `Cc1ccc(CNC(=O)C2CCCN(S(=O)(=O)c3cnc[nH]3)C2)cc1` (stereo not given): -2.21% (inactive).
Consider `O=C(COC(=O)c1cccc2ccccc12)Nc1ncc(C(F)(F)F)cc1Cl`, for which the inhibition was 1.24% (inactive).
Consider `O=C(O)CCC(=O)OC1CC2CCC1C2` (stereo not given), for which the inhibition was -3.14% (inactive).
For the molecule `Cc1ccc(NC(=O)NC2=NN(c3ccccc3)C(=O)/C2=C2/CCCN2C)cc1`, the inhibition was 8.56% (inactive).
The same measure for `O=C(Nc1ccccc1)/C(=C/c1cccnc1)NC(=O)c1ccco1`: -3.98% (inactive).
In the case of `COc1ccc(-c2nc(CSCC(=O)N3CCN(c4cccc(C)c4)C(C)C3)c(C)o2)cc1OC` (stereo not given), the inhibition is 23.8% (active).
Consider `Cc1ccc(N2CC(C(=O)NCCCn3ccnc3)CC2=O)cc1` (stereo not given), for which the inhibition is -4.35% (inactive).
Turning to `CCn1c(CSc2nc3ccccc3s2)nnc1SCC(=O)c1ccc(Cl)cc1`, the inhibition was 11.1% (inactive).
The same measure for `CS(=O)(=O)c1ccc(Cl)c(NC(=O)COC(=O)c2cccc(C#N)c2)c1`: 6.76% (inactive).

The inhibition is the change of the read-out against control, counted positive when it falls.
